Potency data for 19 compounds are collected here from PubChem BioAssay (NCATS).

Assay [1] can be described thus: Quantitative High-Throughput drug screen in 47 multiple myeloma cell lines against the NCATS MIPE library collection: Karpas25_ECACC cell viability assay (AID 1918968; further: nearly all actives have a fitted effect of over 35% in size). In short, it runs like this: (§1)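 We plated 500 myeloma cells per well, pinned in MIPE 4.0 compounds, and incubated for 48 hours at 37C. ATP was then quantified with CellTiter-Glo, with DMSO and media-only wells defining 100% and 0%.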

The nature of assay [2]: Quantitative High-Throughput drug screen in 47 multiple myeloma cell lines against the NCATS MIPE library collection: KMS20_JCRB cell viability assay (AID 1918973). Further: nearly all actives have a fitted effect of over 45% in size. The method, boiled down:
as §1

Assay [3] is described as follows: Quantitative High-Throughput drug screen in 47 multiple myeloma cell lines against the NCATS MIPE library collection: KMS21BM_JCRB cell viability assay (AID 1918974). To be noted: ATP luminescence, 48 h; viability: at 45.8 µM (top of the series). The method, boiled down:
as §1

The nature of assay [4]: Quantitative High-Throughput drug screen in 47 multiple myeloma cell lines against the NCATS MIPE library collection: KMS26_JCRB cell viability assay (AID 1918975). Further: nearly all actives have a fitted effect of over 45% in size. The method, boiled down: (§2)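 Relative luminescence from CellTiter-Glo served as the viability signal, referenced to DMSO-treated (100%) and cell-free medium (0%) controls. Treatment lasted 48 hours at 37C with 500 cells per well.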

Assay [5] in a line: Quantitative High-Throughput drug screen in 47 multiple myeloma cell lines against the NCATS MIPE library collection: MMM1_PLB cell viability assay (AID 1918976). Further: nearly all actives have a fitted effect of over 35% in size. In short, it runs like this: (§3)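 Viability after 48 h drug exposure was measured as ATP-dependent luminescence. Cells, 500 per well, sat at 37 °C under 5% CO2; DMSO wells set 100%, media-only wells 0%.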
A short description of assay [6]: Quantitative High-Throughput drug screen in 47 multiple myeloma cell lines against the NCATS MIPE library collection: NCIH929_DSMZ cell viability assay (AID 1918978). Further: nearly all actives have a fitted effect of over 35% in size. In short, it runs like this:
as §3

Assay [7] in a line: Quantitative High-Throughput drug screen in 47 multiple myeloma cell lines against the NCATS MIPE library collection: KMS27_JCRB cell viability assay (AID 1918970). Further: nearly all actives have a fitted effect of over 30% in size. To be noted: KMS27 myeloma cells, CellTiter-Glo ATP viability, 48 h; viability (% of DMSO): at 45.8 µM (top of the series). The method, boiled down:
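Viability inhibition screen, 48 h compound exposure, luminescent ATP read-out.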

Assay [8] in a line: Quantitative High-Throughput drug screen in 47 multiple myeloma cell lines against the NCATS MIPE library collection: KMS12BM_JCRB cell viability assay (AID 1918971). Further: nearly all actives have a fitted effect of over 35% in size. The method, boiled down:
as §2

A short description of assay [9]: Quantitative High-Throughput drug screen in 47 multiple myeloma cell lines against the NCATS MIPE library collection: KMS12PE_JCRB cell viability assay (AID 1918972). Further: nearly all actives have a fitted effect of over 30% in size. In short, it runs like this:
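qHTS of the MIPE 4.0 collection: 500 myeloma cells/well, 48 h drug exposure at 37C in 5% CO2, then CellTiter-Glo for 5 min at room temperature before luminescence reading.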

The nature of assay [10]: Quantitative High-Throughput drug screen in 47 multiple myeloma cell lines against the NCATS MIPE library collection: MOLP8_DSMZ cell viability assay (AID 1918977). Further: nearly all actives have a fitted effect of over 45% in size. In short, it runs like this: as §3

Records with an inconclusive call do not appear. Activity calls are given as the source filed them. The call rests on the fitted dose curve; in most records, active means well fitted curve in the direction sought with a large enough effect; inconclusive means small, poorly fitted or top-dose-only effect, or another doubt; inactive means no such curve, though single readings can be large; an effect the other way counts as inactive or inconclusive.
Potency means the concentration at half of the fitted maximal effect.

As for `CC(=O)Nc1cccc(-n2c(=O)n(C3CC3)c(=O)c3c(Nc4ccc(I)cc4F)n(C)c(=O)c(C)c32)c1`, the Potency was 1.66 µM (active) in assay [1]; 0.0118 µM (active) in assay [2]; 0.0332 µM (active) in [3]; 7.43 µM (active) in [5]; 0.0187 µM (active) in assay [6]. For the same compound, the Potency entry in assay [4] was “inactive”.
With `O=c1cc(-c2ccc(O)c(O)c2)oc2cc(O)cc(O)c12`, the Potency in [7] is 6.62 µM (active); in assay [3], 2.09 µM (active). Moreover, the Potency result in [8], in [9] and in assay [4] was “inactive” throughout.
For the compound `OC[C@H]1O[C@@H](Oc2ccc(O)cc2)[C@H](O)[C@@H](O)[C@H]1O`, the Potency entry in assay [1], in assay [2], in assay [4] and in assay [10] was “inactive” in each case.
Regarding `COc1ccc(-c2cc3nccn3c(Nc3ncccc3C(N)=O)n2)cc1OC`, the Potency is 1.48 µM (active) in assay [1]; 10.5 µM (active) in assay [4]; 10.5 µM (active) in [5]; 3.72 µM (active) in assay [10]; 0.935 µM (active) in assay [6].
Turning to `c1ccc(-c2oc3ncnc(NC[C@@H]4CCCO4)c3c2-c2ccccc2)cc1`, the Potency in assay [7] is 4.69 µM (active); in assay [8], 23.5 µM (active); in assay [9], 4.69 µM (active); in assay [4], 18.7 µM (active). Besides, the Potency result in assay [6] is “inactive”.
Turning to `N#Cc1c(N(CC(=O)O)CC(=O)O)sc(C(=O)O)c1CC(=O)O`, the Potency in [1] is 18.7 µM (active); in [2] it was 16.6 µM (active); in assay [6], 26.4 µM (active).
As for `CCCCC(C=O)NC(=O)C(CC(C)C)NC(=O)OCc1ccccc1` (stereo not given), the Potency result in assay [7] and in assay [9] was “inactive” in each case. The Potency is 20.9 µM (active) in assay [8], 6.62 µM (active) in [5] and 20.9 µM (active) in assay [6].
For `CC(C)(OCc1nn(Cc2ccccc2)c2ccccc12)C(=O)O`, the Potency entry in assay [7] and in [9] was “inactive” throughout. Besides, the Potency in [8] was 0.418 µM (active); in assay [4], 6.62 µM (active).
Turning to `CCOC(=O)N1c2ccc(C(F)(F)F)cc2[C@@H](N(Cc2cc(C(F)(F)F)cc(C(F)(F)F)c2)C(=O)OC)C[C@H]1CC`, the Potency result in assay [7], in assay [9] and in [2] was “inactive” each time. The Potency in assay [8] was 13.2 µM (active); in assay [4], 3.32 µM (active); in [6], 8.33 µM (active).
As to `COc1cc([C@H]2Oc3cc([C@H]4Oc5cc(O)cc(O)c5C(=O)[C@H]4O)ccc3O[C@H]2CO)ccc1O`, the Potency entry in assay [7] and in assay [9] was “inactive” each time. For the same compound, the Potency in [8] was 10.5 µM (active); in assay [4], 16.6 µM (active); in assay [5], 7.43 µM (active); in assay [6], 23.5 µM (active).
Regarding `CN1CCC[C@H]1CCO[C@](C)(c1ccccc1)c1ccc(Cl)cc1`, the Potency is 13.2 µM (active) in [1] and 11.8 µM (active) in assay [6]. Further, the Potency entry in [4] and in assay [10] was “inactive” each time.
`CC(NCCc1ccc(O)cc1)C(O)c1ccc(O)cc1` (stereo not given): the Potency result in assay [7], in assay [8], in [9], in assay [4], in assay [10] and in [6] was “inactive” each time. Further, in assay [5], the Potency was 14.8 µM (active).
`COC(=O)N1CCN(Cc2cccc(NC(=O)Nc3ccc(C)nc3)c2F)CC1`: the Potency entry in assay [7], in assay [9] and in assay [10] was “inactive” each time. Moreover, the Potency in [8] is 20.9 µM (active).
In the case of `Cc1ccc(S(=O)(=O)OCC(=O)Nc2ccc(C(=O)O)c(O)c2)cc1`, the Potency in assay [1] is 20.9 µM (active). Besides, the Potency result in assay [10] is “inactive”.
Consider `CC=C(C(=CC)c1ccc(O)cc1)c1ccc(O)cc1`, for which the Potency in [7] is 11.8 µM (active); in assay [8], 16.6 µM (active); in assay [9] it was 16.6 µM (active). The Potency result in [10] and in assay [6] was “inactive” each time.
With `C[C@H](CCC(=O)O)[C@H]1CC[C@H]2[C@H]3[C@@H](CC[C@]12C)[C@@]1(C)CC[C@@H](O)C[C@H]1C[C@@H]3O`, the Potency in assay [7] is 20.9 µM (active); in [5], 1.66 µM (active). Also, the Potency result in [8], in assay [2], in [4] and in [6] was “inactive” each time.
With `Cc1nc(C(=O)NCC(=O)O)c(O)c2ccc(Oc3ccccc3)cc12`, the Potency result in assay [1], in assay [4] and in assay [6] was “inactive” in each case. In addition, in assay [5], the Potency is 0.0053 µM (active).
`O=C1NC(=O)C(=Cc2ccc(-c3ccc(F)cc3O)o2)S1`: the Potency in assay [7] was 2.09 µM (active); in assay [8], 37.2 µM (active); in [5], 2.96 µM (active). In assay [9], the Potency entry was “inactive”.
Consider `CCCCOCCOc1nc(-c2ccc(C(=O)O)c(F)c2)sc1C`, for which the Potency result in [7], in assay [9], in assay [10] and in assay [6] was “inactive” throughout. The Potency in [8] is 0.418 µM (active).
